Among the data in PubChem BioAssay (NCATS) are Potency values, retold here.

Records with an inconclusive call do not appear. Activity calls are given as the source filed them. Calls come from the whole dose curve; as a rule, active = well fitted inhibition curve with a large enough effect in the repeat runs; inconclusive = weak or mixed curves; inactive = no such curve, though single readings can be large or run the other way.
Potency is the fitted concentration of half-maximal effect.

Sequence of Cytochrome P450 2C9 (Homo sapiens) (P11712 whole entry, looked up): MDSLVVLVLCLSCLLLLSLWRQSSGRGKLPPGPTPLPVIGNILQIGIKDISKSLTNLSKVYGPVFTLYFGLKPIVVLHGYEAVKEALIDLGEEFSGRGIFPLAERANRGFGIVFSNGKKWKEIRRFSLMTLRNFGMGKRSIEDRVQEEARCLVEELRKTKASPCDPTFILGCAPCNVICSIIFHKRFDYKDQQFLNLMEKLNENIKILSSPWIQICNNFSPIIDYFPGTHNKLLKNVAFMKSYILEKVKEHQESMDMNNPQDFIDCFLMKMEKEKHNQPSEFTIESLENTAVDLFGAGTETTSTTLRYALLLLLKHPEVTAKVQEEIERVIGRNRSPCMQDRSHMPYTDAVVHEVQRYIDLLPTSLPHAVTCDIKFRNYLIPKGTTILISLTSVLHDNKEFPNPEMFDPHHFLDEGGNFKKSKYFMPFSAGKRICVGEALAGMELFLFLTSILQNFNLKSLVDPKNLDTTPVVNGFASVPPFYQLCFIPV

For this assay, the target named is Cytochrome P450 2C9 (Homo sapiens) (UniProt P11712). Put plainly: Cytochrome P450 family 2 subfamily C member 9 (CYP2C9) small molecule antagonists: luciferase biochemical (cell-free) qHTS assay (AID 1645842). Note: nearly all actives have a fitted effect of over 55% in size. The conditions noted are these: P450-Glo CYP2C9 enzyme assay, luciferin luminescence; series mostly up to 57.4 µM. The procedure, abridged:
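P450-Glo CYP2C9 system: proluciferin substrate with enzyme in mix containing 0.4% BSA, 10 min at room temperature, then NADPH regeneration solution added and incubated 1 h at 37C. Detection reagent stopped reaction; luminescence read after 20 min as RLU.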
Take `COc1ccc(CNC(=O)Nc2ccc3c(c2)N(C)C(=O)c2ccccc2S3)cc1OC`: the Potency result is “inactive”.
In the case of `COc1ccc(-c2cn3cccnc3n2)cc1NC(=O)c1cc(C)cc(C)c1` it was 4770 nM (active).
For `COc1ccc(-c2nc(SCC(=O)Nc3ccc4c(c3)OCO4)c(-c3ccc(OC)cc3)[nH]2)cc1`, the Potency was 849 nM (active).
In the case of `CCOc1cc(C(=O)Nc2ccc(-c3nc4ncccc4o3)cc2C)cc(OCC)c1OCC` it was 7560 nM (active); in that of `CC1=C(C(=O)Nc2cccc(CN)c2)C(c2ccccc2Cl)N=C(Nc2nc3ccccc3o2)N1` (stereo unspecified), 5350 nM (active); in that of `CC1=C(C(=O)Nc2cc(C(=O)O)ccn2)C(c2ccc(F)cc2Cl)N=C(Nc2nc3ccc(F)cc3o2)N1` (stereo unspecified), 23900 nM (active).
In the case of `CC1=C(C(=O)Nc2cccc(-c3nn[nH]n3)c2)C(c2ccccc2Cl)N=C(Nc2nc3ccccc3o2)N1` (stereo unspecified) it was 536 nM (active); in that of `O=C(CSc1nc2ccccc2n1Cc1cccc(F)c1)N1CCN(c2ccc(F)cc2)CC1`, 3380 nM (active).
In the case of `Cc1oc(-c2cccc(Cl)c2)nc1Cn1c(SCc2ccccc2F)nc2ccncc21` it was 7560 nM (active); in that of `CCc1ccc(OCCn2c(C3CC(=O)N(Cc4ccc(F)cc4)C3)nc3ccccc32)cc1` (stereo unspecified), “inactive”; in that of `CC(=O)C1=C(c2ccc(Cl)c(Cl)c2)N(C(C)=O)n2cnnc2S1`, 2390 nM (active).
Take `CCOc1ccc(C(=O)NCCS(=O)(=O)N2CCN(c3ccccc3F)CC2)cc1OCC`: the Potency was 2130 nM (active).
In the case of `COc1ccc(Cn2c(SCC(=O)N3CCN(c4ccc(F)cc4)CC3)nc3ccccc32)cc1` it was 1690 nM (active).
Next, `COc1ccc(C(Nc2ccccn2)c2ccc3ccc(C)nc3c2O)cc1C` (stereo unspecified): 2680 nM (active); `O=C(NCc1ccco1)c1ccc2c(c1)N(Cc1cccc(Cl)c1)C(=O)c1ccccc1S2=O` (stereo unspecified): 1340 nM (active); `Cc1cccc(NC(=O)Cn2c(=O)n(Cc3ccc(C(=O)NCc4ccc5c(c4)OCO5)cc3)c(=O)c3ccccc32)c1`: “inactive”.
In the case of `Cn1c(=O)c2c(nc(OC3CCN(C(=O)C4CC4)CC3)n2CCC(C)(C)C)n(C)c1=O` it was 12000 nM (active).
Take `CC(C)(C)NC(=O)[C@@H]1C[C@@H]2CCCC[C@@H]2CN1CC(O)[C@H](Cc1ccccc1)NC(=O)[C@@H](CC(N)=O)NC(=O)c1ccc2ccccc2n1` (stereo partly specified): the Potency is 12000 nM (active).
In the case of `Cc1cccc2nc(-c3ccccn3)c(Nc3ccccc3)n12` it was 1200 nM (active).
For the compound `COc1cc(Cl)c(C)cc1NC(=O)CSc1ncc(S(=O)(=O)c2ccc(C(C)(C)C)cc2)c(=O)[nH]1`, the Potency was 425 nM (active).
Consider `CC(=O)c1ccc(N2CCN(c3ncnc4c3cnn4C)CC2)cc1`, for which the Potency entry was “inactive”.
Next, `COc1cccc(CNC(=O)C2CCCN(c3nn4cc(-c5ccc(C)cc5)nc4s3)C2)c1` (stereo unspecified): 2390 nM (active); `Cc1ccc([S+](=O)([O-])NC2CC(C)(C)CC(C)(C)C2)cc1`: 2130 nM (active); `COc1cccc(-c2cc(F)ccc2[C@H]2Cc3nc(N)nc(C)c3C(=O)N2)n1`: 6740 nM (active).
`CCOc1ccc(CNC(=O)Cn2c(=O)c3cccn3c3ccc(F)cc32)cc1`: the Potency result was “inactive”.
In the case of `Oc1c(C(Nc2ccccn2)c2ccccc2F)ccc2cccnc12` (stereo unspecified) it was 19000 nM (active).
